Results published in PubChem BioAssay (Tox21).
Where “and” joins values, the source holds several entries; their conditions need not be identical. Equal entries are not always repeated. Results filed as inconclusive are left out. A call without a number means that no potency is given here. Unmarked numbers belong to inactive results. Calls of active or inactive are those of the source. Calls come from the whole dose curve; as a rule, active = well fitted cell-killing curve with a large enough effect in the repeat runs; inconclusive = weak or mixed curves, or effect the other way; inactive = flat fitted curve, though single readings scatter.

experiment: qHTS RealTime-Glo MT Cell Viability Assay in HEK293 cells - 0 hour (AID 1224880); settings: RealTime-Glo luminescence; series mostly up to 76.8 µM; note: nearly all actives have a fitted effect of over 45% in size; for activity change, negative = cytotoxicity: top concentration of the series differs between compounds
Text: U.S. Tox21 Program National Center for Advancing Translational Sciences [NCATS] NIH Chemical Genomics Center [NCGC] U.S. Environmental Protection Agency [EPA] National Institutes of Environmental Health Sciences [NIEHS] National Toxicology Program [NTP] U.S. Food and Drug Administration [FDA] Tox21 Assay Overview: Measure of cell viability is critical in the cell-base assay. Analysis of cell viability is necessary for the characterization of cell responses to cytotoxic drugs and environmental stress. A RealTime-Glo MT Cell Viability Assay to monitor cell viability in real time of continues cell culture during 40 hours of compound treatment was used to screen Tox21 10K library compounds in Hek293 cells. The RealTime-Glo MT Cell Viability Assay is a nonlytic, homogeneous, bioluminescent method to measure cell viability in real time using a simple, plate-based method. The assay involves adding NanoLuc luciferase and a cell-permeant prosubstrate to cells in culture. Viable cells reduce the proprietary prosubstrate to generate a substrate for NanoLuc luciferase. This substrate diffuses from cells into the surrounding culture medium, where it is rapidly used by the NanoLuc Enzyme to produce a luminescent signal. The signal correlates with the number of viable cells, making the assay well suited for cytotoxicity studies.
Tox21 Assay Protocol Summary: The mixture of Hek293 cell suspension and reagents were dispensed at 600cells/6 ul/well in 1536-well tissue culture treated black solid bottom plates using a Multidrop dispenser. After the assay plates were incubated at a 37 C/5% CO2 incubator for 5 hours, 23 nL of compounds dissolved in DMSO, positive and negative controls was transferred to the assay plate by a pintool work station. The plates were incubated at 37 C for 40 hours. The luminescence intensity were measured at 0h, 8h, 16h, 24h, 32h and 40h time points using ViewLux plate reader during compound treatment.
Potency is the fitted concentration of half-maximal effect.

Compound | Potency | activity change, negative = cytotoxicity
C[C@]12CC[C@H]3[C@@H](CCC4=CC(=O)CC[C@@H]43)[C@@H]1CC[C@@H]2OC(=O)CCc1ccco1 | inactive | 
CCC1COC(Cn2cncn2)(c2ccc(Cl)cc2Cl)O1 (stereo not given) | inactive | 
Nc1ccccc1-c1ccccc1 | inactive | 
CCN(CC)CCN1C(=O)CN=C(c2ccccc2F)c2cc(Cl)ccc21 | inactive | 
CC[C@]1(O)CC[C@H]2[C@@H]3CCC4=CCCC[C@@H]4[C@H]3CC[C@@]21C | inactive | 
OCC(Br)CBr (stereo not given) | inactive | 
Nc1nc(N)c(N)c(N)n1 | inactive | 
COCCC#N | inactive | 
CC(=O)[O-].CC(=O)[O-].CC(=O)[O-].[Sb+3] |  | -11.8% [at 2.72 µM]
N#CC(C#N)=NNc1cccc(Cl)c1 | 38.9 µM (active) | 
O=[N+]([O-])c1ccc(CCl)cc1 | inactive | 
CC1(C)C(C=C(Cl)Cl)C1C(=O)OC(C#N)c1ccc(F)c(Oc2ccccc2)c1 (stereo not given) | inactive | 
COC(=O)c1cc(Oc2ccc(Cl)cc2Cl)ccc1[N+](=O)[O-] | inactive | 
CC(C)C(Br)C(=O)NC(N)=O (stereo not given) | inactive | 
COP(=O)(OC)O/C(=C\Cl)c1cc(Cl)c(Cl)cc1Cl | inactive | 
O=[N+]([O-])c1ccc(Cl)c(Cl)c1Cl | inactive | 
CCOP(=O)(OCC)Oc1cc(C)nc(C(C)C)n1 | inactive | 
CN | inactive | 
CO/N=C(/C1=NOCCO1)c1ccccc1Oc1ncnc(Oc2ccccc2Cl)c1F | inactive | 
C[C@]12C/C(=C/O)C(=O)C[C@@H]1CC[C@@H]1[C@@H]2CC[C@@]2(C)[C@H]1CC[C@]2(C)O | inactive | 

Compound | Potency | activity change, negative = cytotoxicity
CSC(C)(C)/C=N/O | inactive | 
[Cl-].[Cl-].[Cl-].[Yb+3] | inactive | 
COc1cnc(OC)n2nc(NS(=O)(=O)c3c(OCC(F)F)cccc3C(F)(F)F)nc12 | inactive | 
C[C@@H]1CC2=CC(=O)CC[C@@H]2[C@H]2CC[C@@]3(C)[C@@H](CC[C@]3(C)O)[C@@H]21 | inactive | 
C#CC1(O)CCCCC1 | inactive | 
CC(Cc1ccc2c(c1)OCO2)NO (stereo not given) | inactive | 
O.O.O.O.O.O.O.O=S(=O)([O-])[O-].[Co+2] | inactive | 
Cc1cccc(Cc2cnc[nH]2)c1C | inactive | 
COc1nc(C)nc(NC(=O)NS(=O)(=O)c2ccccc2Cl)n1 | inactive | 
[Cl][Hg][c]1ccccc1 | inactive | 
O=C1C(Cl)=C(Cl)C(=O)C(Cl)=C1Cl | 3.08 µM (active) and 9.77 µM (active) | 
[Cl-].[Cl-].[Sn+2] | inactive | 
c1ccc2nc(N3CCNCC3)ccc2c1 | inactive | 
CN=C=O | inactive | 
C=C(C)C(=O)[O][Sn]([CH2]CCC)([CH2]CCC)[CH2]CCC | inactive | 
CCC(C)Nc1c([N+](=O)[O-])cc(C(C)(C)C)cc1[N+](=O)[O-] (stereo not given) | inactive | 
CN(C)c1ccc(N)cc1 | inactive | 
O=NN(CCO)CCO | inactive | 
C=CCBr | inactive | 
BrCCCBr | inactive | 
